Compounds with a hit are over-represented: about 21% of the library has one in this group of screens.
HCV inh – blocks hepatitis C virus | Potency, µM (doses to about 41.8 µM), for inactives: top-dose activity change, negative = inhibition, hits mostly inhibitors | 340,000 compounds, 3.4% hits | Huh7.5.1 HCVcc-Cre infection, luciferase reporter, 44 h; note: potency is the fitted concentration of half-maximal effect; % is set by controls: 0 for no effect and ±100 for the full control effect
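Cells (1,000/well) were plated 4 h before compound, then infected with HCVcc-Cre virus (~0.5 moi). After 44 h further culture, infection was read as luciferase luminescence following a 15 min substrate incubation at room temperature.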
AMA1 RON2 block – AMA1-RON2 (P. falciparum) interaction inhibition. AlphaScreen AMA1-biotinylated RON2 peptide binding. AID 720542. Potency, µM (doses to about 58.2 µM), without a hit: at the top dose activity change, negative = inhibition, usual class: inhibitors. 360,000 compounds, 0.2% hits;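 note: potency is the fitted concentration of half-maximal effect; 0% = vehicle wells and -100% = peptide control; nearly all actives have a fitted effect of over 45% in size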
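AMA1 (3D7) with his tag at 25 nM final met compounds first, then biotinylated RON2 peptide at 25 nM; detection used donor plus acceptor beads, 10 µg/mL apiece, read by AlphaScreen after 30 min at room temperature.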
Cycloheximide cs – affects cycloheximide protein synthesis inhibition readout, counter-screen | cell reporter, cycloheximide protein synthesis inhibition counterscreen | 300,000 compounds, 12% hits | max response, %; in the data active = max response mostly above about 13%, no sharp cut-off; inactive = mostly below about 14%; note: read at 38.3 µM for the half of the compounds with a filed dose; 0% is about no effect
Pf growth 48h – inhibits P. falciparum growth in the first generation, 48 h. 310,000 compounds, 5.9% hits. Potency, µM (titrated, usually from 28.7 µM), for the others: top-dose activity change, negative = inhibition, usual class: inhibitors. AID 504832. P. falciparum luciferase growth in erythrocytes, 48 h; note: potency is the fitted concentration of half-maximal effect; % is set by controls: 0 for no effect and ±100 for the full control effect
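Erythrocytes infected with P. falciparum carrying an integrated firefly luciferase reporter (2% hematocrit, 0.1% parasitemia final) were exposed to compounds in RPMI 1640 with 0.5% Albumax at 37 C, 5% CO2. Growth inhibition was scored as reduced luminescence.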
Pf growth 96h – P. falciparum growth inhibition at 96 hour, primary screen for plastid delayed-death inhibitors; AID 504834; P. falciparum luciferase reporter growth, 96 h; 320,000 compounds, 6.9% hits; Potency, µM (doses to about 28.7 µM), without a hit: at the highest dose activity change, negative = inhibition, hits mostly inhibitors; note: potency is the fitted concentration of half-maximal effect; % is set by controls: 0 for no effect and ±100 for the full control effect
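Readout is luminescence from an integrated firefly luciferase in P. falciparum. Red cells, 2% hematocrit and 0.05% parasitemia final, were cultured with compound through two parasite generations (96 hours) at 37 C, 5% CO2.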
Shiga inhibitor – inhibitors of Shiga toxin in Vero cells; Vero cells, Shiga toxin protein synthesis inhibition reporter; inhibition, % at 38.7 µM; 290,000 compounds, 9.2% hits; AID 2315; in the data active = inhibition mostly above about 28%, no sharp cut-off; inactive = mostly below about 43%; note: 0% is about no effect
Starred values were filed as active, the others as inactive; i = inactive; ? = inconclusive; nt = not tested or not shown; [ ] = another dose, or the depositor's remark. Unless noted, calls come from the whole dose curve; as a rule, active = well fitted curve in the direction sought with a large enough effect; inconclusive = small, poorly fitted or top-dose-only effect, or another doubt; inactive = no such curve, though single readings can be large; an effect the other way counts as inactive or inconclusive.

SMILES	HCV inh	AMA1 RON2 block	Cycloheximide cs	Pf growth 48h	Pf growth 96h	Shiga inhibitor
CCOc1ccc2c(C)cc(=O)oc2c1OCC	-8%	5%	14	?	39%	-9
CN(C(=O)c1cccc(NC(=O)Cc2ccc(NC(=O)C3CCCN(C(=O)CCc4ccccc4)C3)cc2)c1)C1CCC1 (stereo unspecified)	-7%[8.37 µM]	6%	nt	nt	nt	nt
CC1(C(=O)NS(=O)(=O)c2ccccc2C(F)(F)F)CCN1C(=O)COc1ccc(Cl)cc1 (stereo unspecified)	nt	-8%	nt	nt	nt	nt
CCCC(=O)NCc1nc2ccccc2n1CC(=O)c1ccccc1	11%	-4%	4	-12%	?	-9
O=C(Nc1ccc(Oc2ccc(C(=O)O)c(C(=O)O)c2)cc1)c1cccs1	18%	-6%	1	7%	2.1µM*	-15
O=C(NCCN1C(=O)S/C(=C\c2cccs2)C1=O)c1ccco1	27%	-4%	46*	-6%	?	37
CCCN1CCN(C(=O)c2oc3ccccc3c2NC(=O)COc2ccc(OC)cc2)CC1	?	-9%	3	?	?	-2
CCc1c(C)nc(SCC(=O)N2CCCCC2C)[nH]c1=O (stereo unspecified)	13%	6%	3	-1%	7.4µM*	10
CCOc1ccc(CCNC(=O)CCc2nnc3ccc(N4CCOCC4)nn23)cc1	7%	-18%	1	-7%	14%	-4
Cc1c(C=O)c2ccccn2c1C(=O)c1ccccc1	-5%	9%	-2	-9%	nt	-18
CN(C)c1ccc(N=Cc2nc(-c3ccccc3)oc2O)cc1	-23%	-8%	11	?	nt	17
COCCN(Cc1ccccc1)C(=O)c1cccc(S(=O)(=O)N2CCCc3ccccc32)c1	10µM*	-6%	nt	?	-22%	nt
CC(=O)Nc1ccc(-c2ccnc3c2CC(C)(C(=O)Nc2ccc(Cl)cc2)O3)cc1 (stereo unspecified)	nt	0%	nt	nt	nt	nt
O=C(c1ccc(NC(=O)C2(c3ccccc3)CCOCC2)cc1)N1CCOCC1	19%	-15%	-1	-3%	nt	-4
O=C(O)c1cc(/C=C/c2ccc(N3CCOCC3)c([N+](=O)[O-])c2)nc2ccccc12	1%	-9%	-4	26%	88%	-9
CCCn1c(SCC(=O)Nc2cc(Cl)ccc2OC)nc(O)cc1=O	11%	0%	nt	?	11%	nt
CCN1C(=O)N(C)[C@@H](c2ccccc2)C(C(=O)OC)=C1C	-9%	-5%	21*	?	-23%	2
O=C(Nc1cccnc1)c1cn(-c2ccccc2)nc1-c1cccs1	?	-7%	4	0.59µM*	13%	6
C[N+](C)(C)CCCN(Cc1ccc2c(c1)OCO2)C(=O)NC1CCCCC1	3.2µM*	-4%	10	?	?	16
Cc1ccc(NC(=S)Nc2cccc3cnccc23)cc1C	?	21%	32*	?	?	54
O=C(COc1cccc(Cl)c1)Nc1ccc2c(c1)CCC2	?	10%[11.6 µM]	38*	55%	0%	78*
Cc1nc([N+](=O)[O-])c(Sc2nc3ccccc3n2C)n1Cc1ccccc1	13µM*	12%	-7	?	?	-10
O=C(C1=NNCC1c1ccccc1)C1OC1c1ccccc1 (stereo unspecified)	-8%	5%	12*	?	?	34*
CNc1ccc2ncc(-c3cccc(C(=O)N(C)C)c3)n2n1	nt	-5%	nt	nt	nt	nt
Cc1cc(Nc2ccc(F)cc2)nc(N)n1	-18%	0%	13	?	9.3µM*	22
SMILES	HCV inh	AMA1 RON2 block	Cycloheximide cs	Pf growth 48h	Pf growth 96h	Shiga inhibitor
CCn1cc([N+](=O)[O-])c(C(=O)Nc2ccn(C34CC5CC(CC(C5)C3)C4)n2)n1	10%	3%	-2	1%	-1%	-1
COc1ccc(/C=N\Nc2ccccc2[N+](=O)[O-])c(C(=O)O)c1OC	-8%	?	50*	225%	259%	88*
COc1ccc(/C=C/C(=O)NC2CCN(Cc3ccccc3)CC2)cc1OC	-17%	-7%	-1	?	?	-2
Cc1ccc(/C=C/C(=O)N2CCN(S(=O)(=O)c3ccc(C)c(C)c3)CC2)o1	-11%	13%	-2	?	5.9µM*	-3
Oc1ccc(N=Cc2ccc(OCc3ccccc3)cc2)cc1	?	35%	44*	?	?	80*
COc1ccccc1N(CCC#N)C(=O)CSc1nnc2ccccn12	-3%	14%	nt	2%	-15%	nt
CC[C@@H]1C(c2cccc(C)c2)=NN(c2ccc(Br)cc2)[C@H]1C(=O)N1CCOC1=O	nt	nt	2	nt	nt	13
O=C(OCC(O)CO)c1ccccc1Nc1ccnc2cc(Cl)ccc12 (stereo unspecified)	?	-11%	nt	8.3µM*	?	nt
CCOC(=O)c1cnc(-n2nc(C)cc2C)nc1NCc1ccc2c(c1)OCO2	?	17%	-1	4.7µM*	nt	-15
O=C(O)/C=C/C(=O)c1ccc2c(c1)NC(=O)CO2	9%	5%	-2	1.9µM*	3.3µM*	-21
CCOC(=O)N1CCN(C(=O)c2ccc(Cn3c(=S)[nH]c4cc5c(cc4c3=O)OCO5)cc2)CC1	?	52%	-1	13µM*	?	-7
Cc1ccc(O)c(Cc2cc(C)cc(Cc3cc(C)ccc3O)c2O)c1	nt	3%	nt	nt	nt	nt
Cn1c(-c2ccccc2)cc2c3no[n+]([O-])c3ccc21	2.5µM*	-13%	27*	42%	53%	68*
O=C(CCN1C(=O)/C(=C\c2ccccc2)SC1=S)NCCCN1CCOCC1	?	13%	-1	13µM*	7.4µM*	-6
CC(C)Nc1cc(N2CCCC2)ccc1[N+](=O)[O-]	?	-9%	5	?	?	-9
CC1(C(=O)NCc2ccc(Cl)cc2)CCN1C(=O)Cc1ccc(Cl)cc1Cl (stereo unspecified)	nt	-4%	nt	nt	nt	nt
COc1ccccc1-n1c(-c2ccc(Cl)cc2)c[nH]c1=S	?	47%	-6	?	?	11
OCCN1CCN(C2CCC(c3ccc(F)cc3)c3ccc(F)cc32)CC1 (stereo unspecified)	4µM*	-15%	nt	nt	nt	nt
O=C(COc1ccc(Cl)cc1)OCc1csc(Nc2ccccc2)n1	-7%	-3%[2.32 µM]	10	-10%	?	18
Cc1ccc2nc3n(c(=O)c2c1)-c1ccccc1C(=O)NC3Cc1ccccc1 (stereo unspecified)	5%	nt	nt	27%	6%	nt
O=C(COc1ccc(C(=O)NCCc2ccccc2)cc1)Nc1ccccc1	2%	-3%	-2	7%	4.1µM*	-8
Cc1cc(C)nc(/N=C(\N)Nc2cccc([N+](=O)[O-])c2)n1	?	14%	4	?	10µM*	-6
O=C(NCC(=O)N1CCc2ccccc2C1)c1ccccc1Cl	-16%	-4%	22*	15%[0.00184 µM]	76%	71*
O=C(Cn1[nH]c(=O)c2ccccc2c1=O)NCCN1C(=O)S/C(=C\c2ccccc2)C1=O	11µM*	-2%	nt	nt	nt	nt
Cc1ccc(NC(=O)CSc2ccc(C(N)=O)cc2[N+](=O)[O-])cc1	-13%	0%	27	57%	29%	43*

Assay outcomes as filed in PubChem.
